This is one part of a sample in which hits are shown more often than they occur.
Pf Dd2 growth = qHTS Primary assay for Inhibitors of Plasmodium falciparum Dd2 growth in vitro; Potency, µM (titrated, usually from 28.9 µM), hits mostly inhibitors; AID 1347417, 2020; P. falciparum Dd2 growth, SYBR Green, 72 h; hit rate 4.3% among 120,000; active = well fitted inhibition curve with a large enough effect; also: nearly all actives have a fitted effect of over 65% in size
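Infected erythrocytes (Dd2, 0.3% parasitemia, 2.5% hematocrit final) are added to compound in RPMI-1640/Albumax II medium, grown 72 h at 37C in low oxygen, then lysed with saponin/Triton-X containing SYBR Green and read by fluorescence.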
Hits are given with their value; n = inactive; [ ] = remark or other dose.

SMILES | Pf Dd2 growth
CCN(CC)Cc1cnc2c(C(=O)NCCc3cnccn3)cnn2c1 | n
c1cc(-c2noc([C@@H]3CCCN3Cc3ncc[nH]3)n2)cc(N2CCOCC2)n1 | n
C[C@]1(O)CCN(C(=O)Cc2ccc3c(c2)OCO3)C[C@@H]1O | n
COCC(=O)Nc1ccc([C@H]2OCC(=O)N(Cc3cccnc3)[C@@H]2CO)cc1 | n
CC(C)Oc1ccc(CN2CCc3n[nH]c(=O)n3CC2)cc1 | n
O=C(NCC1CC1)C1Cn2cccc2C(=O)N1Cc1ccccc1 (configuration not stated) | n
CC(C)N(Cc1ccccc1)C(=O)CN1C(=O)CSc2ccc(S(=O)(=O)N3CCCC3)cc21 | 7.9µM
O=C(c1ccc(Cl)cc1)N1CC2(CCN(CC3CC3)C2)Cc2ccccc21 (configuration not stated) | 6.31µM
Cc1cccc(C)c1-n1ncc(C(=O)Nc2ccc3c(c2)OCO3)c1C1CCN(C(=O)OC(C)(C)C)CC1 | n
CCOc1cccc2c1Oc1nc(-c3ccccc3)nc(SCC(=O)Nc3ccc(F)cc3)c1C2 | 7.9µM
Cn1cnc(C(=O)N2[C@@H]3CC[C@H]2CC(NC(=O)c2ccc(F)cc2)C3)c1 (some centres not stated) | n
COC(=O)CNC(=O)N1CCC(N2CC3CC(C2)[C@H]2CCCC(=O)N2C3)CC1 (some centres not stated) | n
CCOc1ccccc1CN1CCC2(CCN(Cc3ccsc3)CC2)Oc2ccccc21 | 10µM
O=C(NCCCN1CCN(c2ccccc2)CC1)c1ccc2nc(CCc3ccccc3)oc2c1 | 7.9µM
COc1ccc(OC)c(NC(=O)c2ccc3c(c2)C(O)CCCCCN3C)c1 (configuration not stated) | n
Cc1ccn2c(NC(=O)c3cccc(Cl)c3)c(-c3ccccc3)nc2c1 | n
COc1ccccc1CC(=O)NCC(=O)N1CCN(c2ccccn2)CC1 | n
Cc1ccc(N2CC(c3noc(-c4ccccc4C)n3)CC2=O)cc1 (configuration not stated) | n
O=C(N[C@@H](Cn1cc(Cl)c(=O)[nH]c1=O)C(=O)O)C1CC1 | n
COC[C@H]1CCCN1[C@@H]1[C@H](O)[C@H](CO)O[C@@H]1CN(Cc1ccc(F)cc1)Cc1ccc(F)cc1 | 4.47µM
Cc1ccc(CN2CCSc3ccc(C(=O)N4CCN(c5cc(C)ccc5C)CC4)cc32)cc1 | 11µM
Cc1ccc(-n2c(C3CCN(C(=O)COc4ccc(F)cc4)CC3)n[nH]c2=O)cc1 | n
CCOC(=O)c1c(C)[nH]c(C)c1S(=O)(=O)N(C)CC(=O)N1CCN(c2ccc(Cl)cc2)CC1 | n
COCCC(=O)N1CCC(N2CCCC(C(=O)NCc3ccccn3)C2)CC1 (configuration not stated) | n
Cc1noc(C)c1CN1CCN(c2ccc(F)cc2)CC1 | n
SMILES | Pf Dd2 growth
COc1ccc(-c2onc(C)c2C)cc1S(=O)(=O)NCc1ccc(Br)cc1 | n
CC(C)CNC(=O)c1ccc2c(c1)NC(C)(COc1ccc3[nH]ccc3c1)CO2 (configuration not stated) | n
Cc1ccc2nc(N(Cc3cccnc3)C(=O)C3CCCCC3)sc2c1 | 2.5µM
COc1ccc(C(=O)N[C@@H]2C=C[C@@H](c3c(C)nn(-c4ccccc4)c3C)C2)cc1 | n
c1ccc(-n2cc(CN3CCCC3c3nc4ccccc4s3)nn2)cc1 (configuration not stated) | n
COc1ccc(-c2cc(-c3ccc(F)cc3)cn3cncc23)cc1 | 3.2µM
CCCn1ccc2oc(C)c(C(=O)N3CCN(c4ccc(F)cc4)CC3)c2c1=O | n
Cc1cccc(CN2C[C@@H](C(=O)O)C[C@H](C(=O)N3CCN(C)CC3)C2)n1 | n
CCOC(=O)N1CCc2c(sc3c2c(=O)n(CCc2ccccc2)c(=O)n3Cc2ccc(C)cc2C)C1 | 2.51µM
Cn1ccnc1-c1nccn1CC(CO)Cc1ccsc1 (configuration not stated) | n
COc1ccc(C2C(C(=O)Nc3ccccc3)=C(C)Nc3c(C(=O)Nc4ccccc4)cnn32)cc1 (configuration not stated) | 3.5µM
COc1ccc(-c2cc3nc4c(c(=O)n3[nH]2)CN(C(=O)CN(C)S(=O)(=O)c2cnc[nH]2)CC4)cc1 | n[5.79 µM]
COc1ccc(S(=O)(=O)N(CC(=O)NCc2ccccc2OC)c2ccc(C)cc2)cc1 | n
O=C1CCCCC(CNC(=O)c2ccccc2)N1 (configuration not stated) | n
O=C(c1ccc(Cl)s1)N1CCC(n2cnnc2-c2ccccc2)C1 (configuration not stated) | n
O=C(O)CCC(=O)N1Cc2ccccc2CC2(CCCN2CC2CCCCC2)C1 (configuration not stated) | n
COCCc1noc(CC2CCOC3(CCN(C(=O)NC(C)(C)C)CC3)C2)n1 (configuration not stated) | n
Cc1ccc(Cn2c(C3CCN(C(=O)c4cc(C)cc(C)c4)CC3)n[nH]c2=O)cc1 | 8.9µM
COC1CN(C2CCN(C(=O)NC(C)(C)C)CC2)C12CCOCC2 (configuration not stated) | n
O=C(CCCc1ccccc1)NCC(=O)N1CCCCCNC(=O)CC1c1ccccc1 (configuration not stated) | n
CCc1ccccc1NC(=O)Cn1c(C)cc2nc3n(c(=O)c21)CCCCC3 | n
CN(C)c1cc(N2CCCC(NC(=O)COc3ccccc3)C2)ncn1 (configuration not stated) | n[5.79 µM]
CN(C)C[C@@H]1CN(c2ncccn2)C[C@H]1NS(=O)(=O)c1cccnc1 | n
O=C(C1CCOCC1)N1CCN(C(=O)N2CC3CC(C2)[C@H]2CCCC(=O)N2C3)CC1 (some centres not stated) | n
CCN(CC)c1cc(CCC(=O)O)ccn1 | n
SMILES | Pf Dd2 growth
COc1cc(Cl)cc(CN2CCN(c3ncccc3C#N)CC2)c1OC | n
CCOC(=O)c1ccc(OCC2c3cc(OC)c(OC)cc3CCN2C(=O)c2ccc(S(=O)(=O)N3CCCC3)cc2)cc1 (configuration not stated) | 11µM
O=C1NCC2(CCCN(Cc3cc(=O)c4cccc(F)c4[nH]3)C2)O1 (configuration not stated) | n
CCOCCCn1c(=N)c(C(=O)NC2CCCC2)cc2c(=O)n3cccc(C)c3nc21 | 2.2µM
O=[S+]([O-])(c1cccnc1)c1nnn2c1nc(NC1CCCC1)c1ccccc12 | n
O=C(c1cccnc1OC1CCN(S(=O)(=O)c2cccc(F)c2)C1)N1CCOCC1 (configuration not stated) | n
CC(=O)N1Cc2ccccc2CC2(CCN(CC3CCCC3)CC2)C1 | n
Cc1nnnn1-c1cccc(C(=O)N2CC[C@@](O)(C3CCOCC3)[C@H](C)C2)c1 | n
COc1ccc(-n2nc(C(=O)N(C)c3cc(C)ccc3C)c3c4ccccc4n(C)c3c2=O)cc1Cl | n
Cn1cc(S(=O)(=O)c2cccc(Cl)c2)c(=O)c2cc(F)c(N3CCCCCC3)cc21 | n
CNC(=O)C1CCCN(S(=O)(=O)c2ccccc2)CCC(=O)NCC1 (configuration not stated) | n
NC(=O)[C@@H]1CCCN1C(=O)C1CCN(c2nc(-c3ccccc3)nc3c2CCC3)CC1 | n
c1cn(-c2ccc(-c3nccn3C[C@@H]3CCCO3)cc2)cn1 | n
O=C1CC2CCN(Cc3ccc(Cl)cc3)CC2CCN1 (configuration not stated) | n
COCCOC1CN(C2CCN(Cc3ccncc3)CC2)C12CCCCC2 (configuration not stated) | n
CNC(=O)[C@H]1C[C@H](Oc2cccnc2)CN1C(=O)NCc1ccc(F)cc1 | n
CC(C)NC(=O)CCc1cc2n(n1)CCN(C(=O)CN1CC(=O)NC1=O)C2 | n
CCc1ccc(N(CC)C(=O)c2sc3nc4n(c(=O)c3c2C)CCCC4)cc1 | 11µM
